The values that follow come from PubChem BioAssay (NCATS).

Assay [1] can be described thus: Cellular Toxicity (caspase-3) Mesangial (AID 660).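 Note: combined caspase 3 and 7 activity read by Caspase-Glo luminescence; cells exposed to compound for 16 h before the caspase read.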 To be noted: mesangial cells, normalized: DMSO 0%, 100 µM tamoxifen 100%; at 91.7 µM (top of the series). The procedure, abridged: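 Mesangial cells, 1000/well, 5 h settle at 37 °C; compound 16 h, 37 °C; Caspase-Glo 3/7 reagent 20 min RT; luminescence. Norm.: DMSO = 0%, tamoxifen 100 uM = 100%. AC50, Hill fit.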
The nature of assay [2]: Cellular Toxicity (caspase-3) SK-N-SH (AID 661).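 Note: 0% = DMSO basal and 100% = 10 µM staurosporine.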 The procedure, abridged: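 Human neuroblastoma SK-N-SH, 1500 cells/well, 5 hr pre-incubation, then compound 16 hr, 37 °C. Caspase-Glo 3/7 reagent, 1 hr RT, luminescence. Norm. to DMSO/10 uM staurosporine; Hill-fit AC50.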
Assay [3] is described as follows: Cellular Toxicity (caspase-3) H-4-II-E (AID 663).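 Note: cells exposed to compound for 16 hr before readout.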 To be noted: H-4-II-E rat hepatoma, scaled: DMSO 0%, 100 µM tamoxifen 100%; at 92.2 µM (top of the series). The procedure, abridged:
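Apoptosis induction is scored as increased luminescence from caspase 3/7 substrate cleavage in rat hepatoma H-4-II-E cells exposed to compound for 16 hr. Activity is scaled between DMSO and 100 uM tamoxifen.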

Assay [4] is described as follows: Cellular Toxicity (caspase-3) Hek293 (AID 664).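 Note: cells exposed to compound for 16 h at 37 °C before readout.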 To be noted: HEK293 caspase-3 activation, DMSO = 0%, 100 µM tamoxifen = 100%; at 92.2 µM (top of the series). The procedure, abridged:
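Cells plated, 5 hr at 37 °C; compounds added; 16 hr at 37 °C; Caspase-Glo 3/7 reagent, 20 min RT; luminescence read. Activation expressed relative to DMSO and 100 uM tamoxifen, AC50 by Hill model.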

The nature of assay [5]: Cellular Toxicity (caspase-3) N2a (AID 665).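 Note: compound exposure lasted 16 h at 37 °C before readout.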 The procedure, abridged: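 N2a cells, 1500/well, 5 h settle at 37 °C; cpd 16 h, 37 °C; Caspase-Glo 3/7, 1 h RT; luminescence. Norm: DMSO = 0, 10 uM staurosporine = 100%. AC50, Hill fit.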
Assay [6] is described as follows: Cellular Toxicity (caspase-3) NIH 3T3 (AID 666).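 Note: caspase signal read after 16 h compound exposure; 0% = DMSO basal and 100% = 100 µM tamoxifen stimulation.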 The procedure, abridged: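 Luminescence from aminoluciferin released by caspase-3/7 cleavage of a peptide substrate served as read-out. Mouse fibroblast NIH 3T3 cells were exposed to compounds over a concentration range for 16 hours, and AC50 values came from standard Hill modelling.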
Assay [7] is described as follows: Cellular Toxicity (caspase-3) Renal Proximal Tubule (AID 667).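 Note: cells exposed to compound for 16 hours at 37 °C before detection; 0% = DMSO basal and 100% = 10 µM staurosporine.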 Conditions: Potency: caspase-3 activation. The procedure, abridged: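 In qHTS format, rat primary proximal tubule cells seeded at 1000 per well are exposed to compounds for 16 hours at 37 °C. An increase in Caspase-Glo 3/7 luminescence indicates caspase activation.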
The target of assay [8] is Cytochrome P450 3A4 (Homo sapiens) (UniProt P08684). Kind of assay: qHTS Assay for Inhibitors and Substrates of Cytochrome P450 3A4 (AID 884). Note: nearly all actives have a fitted effect of over 50% in size. Note: potency is the fitted concentration of half-maximal effect. The procedure, abridged:
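20 nM human CYP3A4 with 25 uM Luciferin-PPXE (at KM) in 200 mM KPO4, preincubated 10 min with compound; NADPH regeneration started a 60 min RT reaction. Luciferin detected by luminescence, normalized to 57 uM ketoconazole as full inhibition.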
(qHTS replaces the single test concentration by a dilution series.)

Assay [9] in a line: Cell Viability - LYMP2-001 (AID 921).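 Note: cells exposed to compound for 24 h at 37 °C; 0% = DMSO only and full inhibition = tetraoctylammonium bromide control wells; nearly all actives have a fitted effect of over 70% in size.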 The procedure, abridged:
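qHTS, 1536-well; lymphoblastoid cells, 24 hr compound, 37 C; ATP by CellTiter-Glo, 30 min RT; luminescence; Hill-fit AC50.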

Assay [10] concerns the target Cytochrome P450 3A4 (Homo sapiens) (UniProt P08684). Kind of assay: qHTS Assay for Activators of Cytochrome P450 3A4 (AID 885). Note: nearly all actives have a fitted effect of over 65% in size. The procedure, abridged: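 Signal was normalized against complete inhibition by 57 uM ketoconazole. The reaction used 20nM CYP3A4 with 25uM Luciferin-PPXE, 10-min compound preincubation and a 60-min NADPH-supported step at RT.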

Unmarked numbers belong to inactive results. Inconclusive results are not listed. The source made the active and inactive calls. Calls come from the whole dose curve; as a rule, active = well fitted curve in the direction sought with a large enough effect; inconclusive = small, poorly fitted or top-dose-only effect, or another doubt; inactive = no such curve, though single readings can be large; an effect the other way counts as inactive or inconclusive.

Chain of Cytochrome P450 3A4 (Homo sapiens) (P08684 whole entry, looked up): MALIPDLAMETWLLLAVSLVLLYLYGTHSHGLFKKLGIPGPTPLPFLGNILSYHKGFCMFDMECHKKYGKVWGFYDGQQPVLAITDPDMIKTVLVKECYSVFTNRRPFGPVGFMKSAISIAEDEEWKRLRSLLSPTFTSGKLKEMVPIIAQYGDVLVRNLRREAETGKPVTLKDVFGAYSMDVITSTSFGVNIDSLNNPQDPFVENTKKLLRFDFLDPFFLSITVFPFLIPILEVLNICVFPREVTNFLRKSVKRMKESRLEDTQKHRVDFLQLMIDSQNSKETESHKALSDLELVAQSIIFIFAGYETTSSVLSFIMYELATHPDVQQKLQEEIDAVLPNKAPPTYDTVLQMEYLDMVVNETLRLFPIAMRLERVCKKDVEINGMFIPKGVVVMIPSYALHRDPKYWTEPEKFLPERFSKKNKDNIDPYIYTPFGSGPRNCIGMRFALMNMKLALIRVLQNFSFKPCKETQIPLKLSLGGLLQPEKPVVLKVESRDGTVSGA

For the compound `Cc1ccc(C)o1`, the caspase-3 activation in assay [1] is -0.182%; in assay [3], -0.53%; in assay [4], 0.32%. For the same compound, the outcome in [2], in [5] and in assay [6] was inactive. Besides, the Potency entry in [7], in [8] and in assay [9] was “inactive” throughout.
Consider `Cc1ccc2ncccc2c1`, for which the caspase-3 activation in [1] is 0.979%; in assay [3], 0.47%; in assay [4] it was 0.475%. In addition, the outcome in assay [2], in assay [5] and in assay [6] was inactive. The Potency result in [7], in assay [8] and in [9] was “inactive” throughout.
Turning to `CC(=C/C=C/C(C)=C/C=C/C=C(C)/C=C/C=C(C)/C=C/C(=O)O)/C=C/C(=O)O`, the figures for the caspase-3 activation in assay [1], in assay [3] and in assay [4] were -0.768%, 0.467% and -1.17%, respectively. Besides, the call in [2], in assay [5] and in assay [6] was inactive. The Potency result in [7], in assay [8] and in [9] was “inactive” in each case.
For the compound `O=Nc1ccc(NO)cc1`, the caspase-3 activation in assay [1] was 0.317%; in assay [3], 1.96%; in assay [4], 11.4%. The result in assay [2], in assay [5] and in [6] was inactive. Also, the Potency entry in assay [7] and in assay [8] was “inactive” throughout.
With `Cc1cc(C(=O)O)ccc1[N+](=O)[O-]`, the caspase-3 activation is 0.159% in assay [1], -0.927% in assay [3] and 1.07% in assay [4]. For the same compound, the result in assay [2], in assay [5] and in assay [6] was inactive. For the same compound, the Potency entry in assay [7], in assay [8] and in assay [9] was “inactive” throughout.
For `CCCCCCCCC/C=C/CC1CC(=O)OC1=O` (configuration not stated), the caspase-3 activation in [1] is 0.816%; in assay [3] it was 1.69%; in assay [4], 5.74%. Besides, the result in [2], in assay [5] and in [6] was inactive. In addition, the Potency result in [7], in [8] and in assay [9] was “inactive” in each case.
As to `NC(=S)NNC(N)=S`, the caspase-3 activation in assay [1] is -0.792%; in [3], 0.228%; in assay [4] it was 1.03%. Besides, the outcome in assay [2], in [5] and in assay [6] was inactive. For the same compound, the Potency result in assay [7], in assay [8] and in [9] was “inactive” in each case.
Regarding `CC(C)=CCl`, the caspase-3 activation was 0.522% in assay [1], -0.24% in [3] and 1.55% in assay [4]. In addition, the call in assay [2], in assay [5] and in [6] was inactive. The Potency entry in assay [7], in [8] and in assay [9] was “inactive” in each case.
As to `NC(=O)NC(N)=O`, the caspase-3 activation was -0.43% in assay [1], -0.188% in assay [3] and 0.826% in [4]. The call in assay [2], in assay [5] and in [6] was inactive. The Potency entry in [7], in assay [8] and in [9] was “inactive” each time.
`CC(=O)CC(C)C`: the caspase-3 activation in assay [1] was 0.196%; in [3], 1.31%; in assay [4] it was -0.532%. In addition, the result in [2], in assay [5] and in assay [6] was inactive. The Potency entry in assay [7], in assay [8] and in assay [9] was “inactive” throughout.
For `NCCCCCCN`, the figures for the caspase-3 activation in [1], in [3] and in assay [4] were 0.654%, 1.31% and -1.45%, respectively. Besides, the compound was classed as inactive in assay [2], in assay [5] and in assay [6]. The Potency result in [7], in assay [8] and in assay [9] was “inactive” each time.
As to `O=C(O)c1cccc([N+](=O)[O-])c1`, the results for the caspase-3 activation in assay [1], in assay [3] and in assay [4] were -1.42%, -0.0521% and 2.38%, respectively. The outcome in assay [2], in [5] and in assay [6] was inactive. For the same compound, the Potency entry in assay [7], in assay [8] and in assay [9] was “inactive” each time.
As to `Nc1ccccc1[N+](=O)[O-]`, the values for the caspase-3 activation in [1], in assay [3] and in [4] were -0.609%, 1.23% and -2.96%, respectively. Moreover, the outcome in assay [2], in [5] and in assay [6] was inactive. Also, the Potency result in assay [7], in [8] and in assay [9] was “inactive” in each case.
As for `Oc1c(Cl)ccc(Cl)c1Cl`, the caspase-3 activation is 0.532% in [1], 0.28% in assay [3] and 4.28% in assay [4]. Also, the outcome in assay [2], in assay [5] and in assay [6] was inactive. For the same compound, the Potency entry in [7], in [8] and in [9] was “inactive” in each case.
For the compound `O=[N+]([O-])c1ccc(CCO)cc1`, the figures for the caspase-3 activation in assay [1], in assay [3] and in assay [4] were -1.2%, 0.267% and -3.11%, respectively. The outcome in assay [2], in assay [5] and in assay [6] was inactive. For the same compound, the Potency result in assay [7] and in assay [8] was “inactive” in each case.
As to `Clc1cc(Cl)cc(Cl)c1`, the values for the caspase-3 activation in [1], in [3] and in assay [4] were -0.669%, 0.838% and 0.505%, respectively. In addition, the result in assay [2], in [5] and in assay [6] was inactive. The Potency entry in assay [7], in [8] and in assay [9] was “inactive” throughout.
`Nc1nc(-c2ccccc2)cs1`: the values for the caspase-3 activation in assay [1], in assay [3] and in [4] were 0.48%, 0.301% and 0.507%, respectively. In addition, the compound was classed as inactive in assay [2], in assay [5], in assay [6] and in assay [10]. Besides, the Potency entry in [7] and in [9] was “inactive” throughout. In addition, the Potency in assay [8] was 20 µM (active).
Turning to `Cc1cccc(C(=O)O)c1`, the caspase-3 activation in assay [1] was -1.17%; in assay [3] it was -1.62%; in assay [4] it was -3.34%. The compound was called inactive in assay [2], in assay [5] and in assay [6]. For the same compound, the Potency entry in [7], in assay [8] and in assay [9] was “inactive” throughout.
In the case of `C1CCCC1`, the values for the caspase-3 activation in assay [1], in assay [3] and in assay [4] were -0.162%, -0.556% and 0.0682%, respectively. The compound was called inactive in assay [2], in assay [5] and in assay [6]. Further, the Potency result in assay [7], in assay [8] and in assay [9] was “inactive” throughout.
Take `CCN(C(=O)N(CC)c1ccccc1)c1ccccc1`: the caspase-3 activation in assay [1] is 0.257%; in assay [3] it was 2.86%; in assay [4] it was 0.606%. Further, the call in [2], in assay [5] and in assay [6] was inactive. Moreover, the Potency entry in assay [7], in assay [8] and in assay [9] was “inactive” in each case.
For `CCOc1cccc(N)c1`, the caspase-3 activation in [1] was 0.896%; in assay [3] it was 1.28%; in [4], -0.477%. In addition, the call in assay [2], in assay [5], in [6] and in assay [10] was inactive. In addition, the Potency result in assay [7] and in [9] was “inactive” in each case. Besides, the Potency in assay [8] was 31.6 µM (active).
In the case of `CO[Si](CCCNCCC[Si](OC)(OC)OC)(OC)OC`, the results for the caspase-3 activation in assay [1], in [3] and in assay [4] were 0.876%, 0.962% and -1.43%, respectively. For the same compound, the call in assay [2], in assay [5] and in assay [6] was inactive. The Potency result in assay [7], in assay [8] and in assay [9] was “inactive” in each case.
As for `c1ccc2c(c1)Oc1ccccc1S2`, the caspase-3 activation was -0.346% in [1], -0.0621% in assay [3] and -0.379% in assay [4]. The result in assay [2], in assay [5] and in assay [6] was inactive. Besides, the Potency result in assay [7], in [8] and in [9] was “inactive” in each case.
